Data from PubChem BioAssay (NCATS).
“And” between values parts separate entries of the source, which are not always exact repeats. Equal values may be shown once. Results filed as inconclusive are left out. The source made the active and inactive calls. Calls come from the whole dose curve; as a rule, active = well fitted cell-killing curve with a large enough effect; inconclusive = small, poorly fitted or top-dose-only effect, or effect the other way; inactive = no such curve, though single readings can be large or run the other way.

experiment: Viability qHTS for spleen associated tyrosine kinase inhibitor (SYKi) naive MV4-11 cells (AID 1963823); settings: MV4-11 AML viability, CellTiter-Glo luminescence, 72 h; series mostly up to 45 µM; note: nearly all actives have a fitted effect of over 40% in size
In short: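 SYKi-naive MV4-11 AML cells, 500 per well, were exposed to library compounds for 72 hr at 37 C, 5% CO2. Viability was then read by CellTiter-Glo luminescence after 10 min at room temperature.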
Potency is the fitted concentration of half-maximal effect.

Compound	Potency
C=C1C(=O)O[C@@H]2[C@H]3C(=C)[C@@H](O)C[C@H]3C(=C)C[C@@H](O)[C@@H]12	3.66 µM (active)
COC(=O)C1(C)CCC(O)C2(C)c3cc(O)c(C(C)C)cc3C(O)C(OC(C)=O)C12 (stereo not given)	inactive
O=C(NCCCNc1nc(Nc2ccc(N3CCOCC3)cc2)ncc1C1CC1)C1CCC1	0.118 µM (active)
CC1Oc2cc3c(-c4c(O)cc(O)c5c(O)c6c(cc45)OC(C)C(C)C6=O)c(O)cc(O)c3c(O)c2C(=O)C1C (stereo not given)	5.17 µM (active)
C=C(CO)C(=O)O[C@H]1CC(=C)[C@@H]2C[C@H](O)C(=C)[C@@H]2[C@H]2OC(=O)C(=C)[C@@H]21	1.8 µM (active)
COC(=O)C1(C)CCC(O)C2(C)c3c(O)cc(C(C)C)cc3C(O)C(OC(C)=O)C12 (stereo not given)	inactive
CN1CCC(O)(c2ccc(F)cc2)C(C(=O)c2ccc(F)cc2)C1 (stereo not given)	inactive
CN1[C@H]2C[C@H](OC(=O)[C@H](CO)c3ccccc3)C[C@@H]1[C@@H](O)C2	inactive
COC1CC(O[C@H]2CC[C@]3(C=O)C4CC[C@]5(C)[C@@H](C6=CC(=O)OC6)CC[C@]5(O)[C@@H]4CC[C@@H]3C2)OC(C)C1O[C@@H]1O[C@H](CO)[C@@H](O[C@@H]2O[C@H](CO)[C@@H](O)[C@H](O)[C@H]2O)[C@H](O)[C@H]1O (stereo not given in full)	0.174 µM (active)
C[C@@H]1Cc2c(Cl)cc(C(=O)N[C@@H](Cc3ccccc3)C(=O)O)c(O)c2C(=O)O1	0.718 µM (active)
CCCCCCCCC(=O)NCc1ccc(O)c(OC)c1	inactive
C=C(C)C(=O)O[C@H]1[C@@H]2[C@H](C)C(=O)O[C@@H]2C[C@@H](C)[C@@H]2C=CC(=O)[C@]21C	1.43 µM (active)
CC1=CC(=O)[C@@H](O)[C@]2(C)C3[C@@H](O)[C@@H]4OC(=O)[C@@H]([C@H]4C)[C@]3(C)C(=O)C[C@@H]12 (stereo not given in full)	0.904 µM (active)
CC[C@H]1CN2CC[C@H]1C[C@@H]2[C@@H](O)c1ccnc2ccc(OC)cc12	inactive
C=C1C[C@@H]2[C@H](CC[C@]3(C)C(=O)CC[C@@H]23)[C@@]2(C)C=CC(=O)C=C12	9.44 µM (active) and 14.8 µM (active)
CN1C(=O)C(Cc2ccc3ccccc3c2)N=C(c2ccc(O)cc2)c2cc(Cl)ccc21 (stereo not given)	20.6 µM (active)
CC[C@H]1C[C@@H]2CC[C@@H](O2)[C@@H](C)C(=O)O[C@H](CC)C[C@H]2CC[C@H](O2)[C@H](C)C(=O)O[C@@H](C)C[C@@H]2CC[C@@H](O2)[C@@H](C)C(=O)O[C@H](CC)C[C@H]2CC[C@H](O2)[C@H](C)C(=O)O1	0.0122 µM (active)
CC[C@@H](C)[C@H]1C(=O)O[C@H](C(C)C)C(=O)N(C)[C@@H](C(C)C)C(=O)O[C@H](C(C)C)C(=O)N(C)[C@@H](C(C)C)C(=O)O[C@H](C(C)C)C(=O)N1C	5.44 µM (active)
COC1CC(O[C@H]2CC[C@@]3(C)C(CCC4C3CC[C@]3(C)C(C5=CC(=O)OC5)CCC43O)C2)OC(C)C1OC1OC(COC2OC(CO)C(O)C(O)C2O)C(O)C(O)C1O (stereo not given in full)	1.23 µM (active)
CC[C@H](C)[C@H](NC(=O)[C@H]1CCCCN1C)C(=O)N(COC(=O)CC(C)C)[C@H](C[C@@H](OC(C)=O)c1nc(C(=O)N[C@@H](Cc2ccc(O)cc2)C[C@H](C)C(=O)O)cs1)C(C)C	0.0004 µM (active)

Compound	Potency
COC(=O)C1(C)CCC(=O)C2(C)c3c(O)cc(C(C)C)cc3C(O)C(OC(C)=O)C12 (stereo not given)	inactive
Clc1ccc([C@]23CNC[C@H]2C3)cc1Cl	inactive
C=C1[C@@H](C)[C@H]2[C@H](Cc3ccccc3)NC(=O)[C@]23OC(=O)/C=C/C(=O)CCC[C@@H](C)C/C=C/[C@H]3[C@@H]1O	0.92 µM (active)
C[C@@]12C[C@@H](c3ccoc3)OC(=O)C1CC[C@]1(C)[C@H]2[C@H]2C=C[C@]1(O)C(=O)O2 (stereo not given in full)	inactive
CC12CCC3C(CCC4(O)CC(O)CCC34C=O)C1(O)CCC2C1=CC(=O)OC1 (stereo not given)	0.366 µM (active)
CC(=O)OC[C@]12C[C@H](OC(=O)CC(C)C)C(C)=C[C@H]1O[C@@H]1[C@H](O)C[C@@]2(C)[C@]12CO2	0.252 µM (active)
COc1cc2c(cc1OC)[C@@]13CCN4CC5=CCO[C@H]6CC(=O)N2[C@H]1[C@H]6[C@H]5C[C@H]43	inactive
C[C@@H]1O[C@@H](O[C@H]2CC[C@@]3(C)C(CC[C@@H]4C3CC[C@]3(C)[C@@H](C5=CC(=O)OC5)CC[C@]43O)C2)[C@H](O[C@@H]2O[C@H](CO)[C@@H](O)[C@H](O)[C@H]2O)[C@H](O)[C@H]1O (stereo not given in full)	0.343 µM (active)
C[C@H]1O[C@@H](O[C@H]2C[C@@H](O)[C@]3(CO)C4C(CC[C@]3(O)C2)[C@@]2(O)CC[C@H](C3=CC(=O)OC3)[C@@]2(C)C[C@H]4O)[C@@H](O)[C@@H](O)[C@H]1O (stereo not given in full)	0.172 µM (active)
CC(=O)O[C@@H]1[C@H]2CC[C@H]3[C@@](C)(O)[C@@H]4C[C@H](O)C(C)(C)[C@@]4(O)[C@H](O)C[C@@]13C[C@@]2(C)O	inactive
Clc1ccc(CO/N=C(\Cn2ccnc2)c2ccc(Cl)cc2Cl)c(Cl)c1	13.3 µM (active)
C[C@]12CC[C@@H](O)C[C@@H]1CC[C@@H]1[C@@H]2CC[C@]2(C)C(=O)[C@@H](Br)C[C@@H]12	16.4 µM (active)
O=C(O)P(=O)(O)O	inactive
O=C(NCCN1CCC2(CC1)C(=O)NCN2c1cccc(F)c1)c1ccc2ccccc2c1	9.2 µM (active)
CC[C@H]1/C=C\C=C/C[C@@H](C)[C@H](O)[C@@](C)(O)C(=O)[C@@H](C)[C@H](O)[C@@H](C)C(=O)[C@@H](C)[C@H](O)[C@@H](C)/C=C\C(=O)O[C@@H]2[C@H](C)[C@H](CC1)O[C@]1(CC[C@H](C)[C@H](C[C@@H](C)O)O1)[C@H]2C	0.0092 µM (active)
C[C@@H](CN1CCC2(CC1)C(=O)NCN2c1cccc(F)c1)NC(=O)c1ccc(Br)cc1	16.4 µM (active)
CO[C@@H]1C[C@H](O[C@H]2CC[C@@]3(C)C(CCC4C3CC[C@]3(C)[C@@H](C5=CC(=O)OC5)[C@@H](OC(C)=O)CC43O)C2)O[C@H](C)[C@@H]1O[C@H]1O[C@H](CO[C@@H]2O[C@H](CO)[C@@H](O)[C@H](O)[C@H]2O)[C@@H](O)[C@H](O)[C@H]1O (stereo not given in full)	0.31 µM (active)
Cc1ccc2c(c1)[C@H]1CN(C)CC[C@H]1N2C(=O)CSc1nnnn1-c1ccc(Cl)cc1	inactive
CC(=O)O[C@@H]1CC2C(C)(C)C(=O)C=C[C@]2(C)C2CC[C@]3(C)C(=CC(=O)O[C@H]3c3ccoc3)[C@@]21C (stereo not given in full)	11.6 µM (active)
CC(C)[C@H]1OC(=O)[C@H](Cc2ccccc2)N(C)C(=O)[C@@H](C(C)C)OC(=O)[C@H](Cc2ccccc2)N(C)C(=O)[C@@H](C(C)C)OC(=O)[C@H](Cc2ccccc2)N(C)C1=O	3.85 µM (active)
